Source: PubChem BioAssay AID1778 (Sanford-Burnham Center for Chemical Genomics, 2009)
About 260 (0.09%) of roughly 290,000 compounds were called active. No stated cut-off is given here; in the data, active means inhibition above about 50%; inactive means the rest. The full list was thinned out, with actives kept by preference. Entries with a potency or affinity are not part of this list.

Each compound was assayed against Kappa-type opioid receptor (Homo sapiens) (UniProt P41145) (assay: kappa opioid receptor blockers – cell-based, luminescence, uHTS (AID 1778)). Conditions: KOR beta-arrestin recruitment, antagonist mode, hits give high values; at 10 µM unless noted.
Chain of Kappa-type opioid receptor (Homo sapiens) (P41145 whole entry, looked up): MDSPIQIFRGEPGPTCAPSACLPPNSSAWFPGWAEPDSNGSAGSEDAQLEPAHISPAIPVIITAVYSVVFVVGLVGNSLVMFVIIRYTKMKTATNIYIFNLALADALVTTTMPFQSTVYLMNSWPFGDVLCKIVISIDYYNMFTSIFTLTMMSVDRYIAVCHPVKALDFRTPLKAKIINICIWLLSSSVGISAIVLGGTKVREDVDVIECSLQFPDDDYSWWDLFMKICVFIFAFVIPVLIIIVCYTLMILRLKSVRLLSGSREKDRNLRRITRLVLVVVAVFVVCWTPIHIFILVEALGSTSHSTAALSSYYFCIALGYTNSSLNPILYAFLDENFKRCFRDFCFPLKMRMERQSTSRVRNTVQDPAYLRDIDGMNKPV

| Compound | inhibition |
| --- | --- |
| C/C(=N\S(=O)(=O)c1ccc(C)cc1)NC(=S)Nc1ccc(C)cc1 | -12% (inactive) |
| CCN(CC)CCCNC(=O)c1cc(Sc2nnc(C)s2)nc2ccccc12 | -6.1% (inactive) |
| COc1cccc(N=Nc2ccc(O)c3ncccc23)c1 | 62.9% (active) |
| CCOC(=O)N1CCN(C(=O)CNC(=O)c2ccc(Br)o2)CC1 | 3.7% [at 20 µM] (inactive) |
| Cc1ccc(S(=O)(=O)N(Cc2cc3ccc(C)cc3[nH]c2=O)c2ccccc2)cc1 | 17.5% (inactive) |
| COc1cccc(CNC(=O)C2CCC(CNS(=O)(=O)c3cccc4cccnc34)CC2)c1 (configuration not stated) | 27.1% (inactive) |
| Cn1cnnc1SCC(=O)Nc1ccc(OC(F)F)cc1 | -3.3% (inactive) |
| CC(=O)c1cc2c(ccc3ccccc32)oc1=O | -8.6% (inactive) |
| CCCN1C2CCCC1CC(NC(=O)c1ccccc1OCC)C2 (configuration not stated) | 12% (inactive) |
| CC1CCN(CC(=O)Nc2ccccc2Sc2ccccc2)CC1 | -8% (inactive) |
| C/C(=N/NC(=O)c1ccccn1)c1ccncc1 | -12.4% (inactive) |
| Cc1ccc(NC(=O)C23CCC(C)(C(=O)[C@H]2Br)C3(C)C)cc1 (some centres not stated) | -3.6% (inactive) |
| C=CCn1c(O)c(N=NC(=S)Nc2ccc(OC)cc2)c2ccccc21 | 44.9% (inactive) |
| CC(CCc1ccc(O)cc1)NCCC(c1ccccc1)c1ccccc1 (configuration not stated) | 42.6% (inactive) |
| CCc1nn(CC(=O)NCCCN(C)Cc2ccccc2)c(=O)c2cc3sc(C)cc3n12 | 1.9% (inactive) |
| Cc1cc(C)cc(NC(=O)c2ccc3c(c2)CCN3S(C)(=O)=O)c1 | -4.2% (inactive) |
| Cc1ccc(NC(=O)CC(C)CC(=O)NCc2ccccc2)cc1Cl (configuration not stated) | -17.8% (inactive) |
| O=[N+]([O-])c1c(NCCCO)cc(Sc2nc3ccccc3s2)c2nonc12 | 42.1% (inactive) |
| CCCC(=O)OCCNc1cc(SCc2ccco2)c2nonc2c1[N+](=O)[O-] | 9.3% (inactive) |
| O=C(Nc1ccc(S(=O)(=O)Nc2ncccn2)cc1)c1ccc(S(=O)(=O)N2CCCC2)cc1 | 34.1% (inactive) |
| O=C(NNC(=O)C12CC3CC(CC(C3)C1)C2)c1cnccn1 | 27.4% (inactive) |
| Cc1nn(-c2ccc(N3CCCCC3)nn2)c(C)c1CCC(=O)Nc1ccc(F)c(F)c1 | -31.5% (inactive) |
| Cc1ccc(OCc2ccccc2C)c([N+](=O)[O-])n1 | -33% (inactive) |

| Compound | inhibition |
| --- | --- |
| CNC(=S)N1N=C(c2ccc(C)cc2)CC1c1ccc(N(C)C)cc1 (configuration not stated) | 7.7% (inactive) |
| CN(Cc1cnn(-c2ccccc2)c1)C(=O)C1CCC(=O)N(C2CC2)C1 (configuration not stated) | 9.1% (inactive) |
| C#CCOCCOCCOCCNc1nc(N2CCN(C(=O)[C@H](Cc3cc4ccccc4[nH]3)n3cc([C@@H](N)Cc4ccc(O)cc4)nn3)CC2)nc(N2CCN(C(=O)[C@H](Cc3cc4ccccc4[nH]3)n3cc([C@@H](N)CC(C)C)nn3)CC2)n1 | 51.3% (active) |
| O=C(CNCCc1ccc(F)cc1)Nc1cc(F)ccc1F | -1.9% (inactive) |
| Cc1csc(NC(=S)Nc2cccc(Cl)c2)n1 | 57.9% (active) |
| Cc1cc2nnc(SCC(=O)Nc3cc(S(=O)(=O)N4CCOCC4)ccc3Cl)n2c2ccccc12 | -21.8% (inactive) |
| Cc1ccc(S(=O)(=O)Nc2ccnc3ccccc23)cc1 | 6.9% (inactive) |
| C=CCNCC(=O)Nc1ccccc1SCC(=O)Nc1ccsc1C(=O)OC | -29% [at 20 µM] (inactive) |
| N#C/C(=C/c1ccco1)C(N)=S | -13.4% (inactive) |
| Cc1nc(NC(=O)CSC2=NCCS2)sc1C(=O)N(C)C | -22.6% (inactive) |
| O=C(O)c1ccc(N/N=C/c2cccc3nccnc23)cc1 | 14.2% (inactive) |
| COc1ccc(OC)c(NC(=O)Nc2ccc3c(c2)OCO3)c1 | -10.5% (inactive) |
| CCS(=O)(=O)c1ccc(N=Nc2ccc(O)c3ncccc23)c(OC)c1 | 14% (inactive) |
| COC(=O)c1c(NC(=O)/C=C/C(=O)O)sc(Cc2ccccc2)c1C | 14.3% (inactive) |
| Cc1[nH]oc(=O)c1N=Nc1ccccc1 | -11% (inactive) |
| C/C(=N/NC(=O)c1cc2ccccc2cc1O)c1ccco1 | 17% (inactive) |
| COc1ccccc1N(CC(O)COc1ccccc1)S(=O)(=O)c1ccccc1 (configuration not stated) | 25.7% (inactive) |
| O=C(OCn1ncc(Cl)c(Cl)c1=O)c1ccc(F)cc1 | 5.2% (inactive) |
| Cc1cccc(CSc2ccc3nnc(-c4ccccn4)n3n2)c1 | 8.5% (inactive) |
| O=C(Nc1ccc(OC(F)(F)F)cc1)c1ccc2ccccc2n1 | -27.1% (inactive) |
| Cc1nc(CSc2ccc(Cl)cc2)cs1 | 1.3% (inactive) |
| CC(C)(C)NC(=O)c1cc(NC(=O)c2cccs2)cc(NC(=O)c2cccs2)c1 | -34.4% (inactive) |
| COc1ccc(CNC(=O)c2ccc(CN3CCOCC3)cc2)cc1 | -18.5% (inactive) |

| Compound | inhibition |
| --- | --- |
| CC(=O)NC(=S)Nc1cccc([N+](=O)[O-])c1 | 30.8% (inactive) |
| Cc1cccc(N=Nc2ccc(O)c3ncccc23)c1 | 45.9% (inactive) |
| Cc1ccc(-c2nnn(CC(=O)N(c3ccccc3)C(C(=O)NC3CCCC3)c3ccncc3)n2)o1 (configuration not stated) | 5.7% (inactive) |
| Oc1ccc2ccccc2c1N=Nc1ccccc1F | 37.6% (inactive) |
| CC(C)CNC(=S)N(CCCN(C)C)Cc1cc2cc3c(cc2[nH]c1=O)OCCO3 | -1.3% [at 20 µM] (inactive) |
| COc1ccc(C(=O)N/N=C/c2ccccn2)cc1OC | -42.3% (inactive) |
| CCOC(=O)c1[nH]c(C)c(C(=O)OCc2c(C)noc2C)c1C | -46% (inactive) |
| CCOc1ccc(C(=O)/C=C/Nc2ccc(S(=O)(=O)N=C(N)N)cc2)cc1 | 1% (inactive) |
| O=[N+]([O-])c1cc(CN2CCN(c3ccccc3)CC2)c(O)c2ncccc12 | 12% [at 20 µM] (inactive) |
| O=C(NCc1cccnc1)C1c2ccccc2C(=O)N1C1CCCCCC1 (configuration not stated) | -16.6% (inactive) |
| Cc1[nH][nH]c(=O)c1C(c1c(C)[nH][nH]c1=O)c1cn(Cc2ccccc2Cl)c2ccccc12 | -4% (inactive) |
| O=C(CSc1nc2ccsc2c(=O)n1CC1CCC(C(=O)O)CC1)c1ccc(F)cc1 (configuration not stated) | 18.5% (inactive) |
| COc1ccc(S(=O)(=O)N2CCN(C(=O)COc3ccc(C)c(C)c3)CC2)cc1OC | -25.1% (inactive) |
| CCOC(=O)c1cc(-c2ccc(N3CCOCC3)cc2)nn1-c1ccc(F)cc1F | 21.8% (inactive) |
| Cc1ccc(Nc2cc(C)nn2-c2nc(C)cc(C)n2)cc1 | 2% (inactive) |
| N=C1SCC(=O)N1c1nc(-c2ccccc2)cs1 | 23.4% (inactive) |
| O=C(CO/N=C1\CCCc2nonc21)Nc1ccc(Br)cc1 | 24.7% (inactive) |
| Cc1ccc(NC(=S)NCCCN2CCOCC2)cc1 | 6.6% (inactive) |
| N#CCC(=O)NNC(=S)NC(=O)C(c1ccccc1)c1ccccc1 | -32.2% [at 20 µM] (inactive) |
| O=C(c1cccs1)N(C(=O)c1cccs1)c1ccc(Br)cn1 | -21.5% (inactive) |
| Cc1cccc(Nc2nc(N)c([N+](=O)[O-])c(N3CC(C)CC(C)C3)n2)c1 (configuration not stated) | -15% (inactive) |
| COc1ccc(CNC2CCCc3ccccc32)cc1OC (configuration not stated) | -0.9% (inactive) |
| C/C(=N\NC(=O)c1c[nH]c2ccccc12)c1ccccn1 | 21.4% (inactive) |

| Compound | inhibition |
| --- | --- |
| O=C(N/N=C/c1ccc2ncccc2c1)c1cc(-c2cccs2)nc2ccccc12 | 28.4% (inactive) |
| CCc1nnc(NC(=O)CSc2nnc(CNc3cccc(Cl)c3)n2CC)s1 | -7.1% (inactive) |
| CN(C(=O)c1ccc(S(=O)(=O)c2cccc(Cl)c2)c([N+](=O)[O-])c1)C1CCCCC1 | -8.7% (inactive) |
| CCN(CCCNC(=O)C1CCN(S(=O)(=O)CC)CC1)c1ccccc1 | 17.3% (inactive) |
| COc1cccc(N2C(=O)C3C(C2=O)C3(c2ccccc2)c2ccccc2)c1 (configuration not stated) | -3.2% (inactive) |
| CN(CC(=O)NCCc1ccccc1)S(=O)(=O)c1cccc2nsnc12 | -1.3% (inactive) |
| C[C@H](NC(=O)c1ccccc1)C(=O)Nc1nc(-c2ccccn2)cs1 | -31% (inactive) |
| Oc1ccc(/C=N/Nc2ccnc3cc(Cl)ccc23)c(O)c1 | 3.8% (inactive) |
| Oc1[nH]c2ccccc2c1C=Nc1ccc2c(c1)OCO2 | -33.1% (inactive) |
| CC(=O)Nc1ccc(S(=O)(=O)NCCC(=O)OCc2ccc([N+](=O)[O-])cc2)cc1 | 16.8% (inactive) |
| Oc1c(C=Nc2cccnc2)sc2ccccc12 | -24.2% (inactive) |
| Cc1ccccc1NC(=O)COC(=O)c1ccc(S(C)(=O)=O)c([N+](=O)[O-])c1 | 53.9% [at 20 µM] (active) |
| Cc1ccccc1C(=O)NC1CC2CCCC(C1)N2Cc1ccccc1 (configuration not stated) | -8.6% [at 20 µM] (inactive) |
| Cc1oc2c(c(=O)c1C)C(=O)CC(c1ccccc1)C2 (configuration not stated) | -21.1% (inactive) |
| CC(=O)NC1CC2CCCC(C1)N2Cc1ccc(C)cc1 (configuration not stated) | -10% (inactive) |
| CCCNS(=O)(=O)c1ccc(OCC(=O)N2CCCC2)cc1 | -18.5% [at 20 µM] (inactive) |
| COc1ccc(N2CCN(C(=O)C(=O)c3c(C)n(C)c4ccccc34)CC2)cc1 | -32.2% (inactive) |
| Oc1[nH]c(=S)sc1C=C1N=c2ccccc2=N1 | 6.5% (inactive) |
| CCCCCC(=O)N/N=C(\C)c1ccccn1 | 10.5% (inactive) |
| Clc1ccc(SCc2cc(N3CCOCC3)nc(-c3ccccn3)n2)cc1 | 10.2% (inactive) |
| O=C1CC(Cc2ccccc2)C(=O)N1CCCn1ccnc1 (configuration not stated) | -24.1% (inactive) |
| Cc1onc(-c2ccccc2)c1C(=O)N=C(N)c1ccc(C(F)(F)F)cc1 | 19.1% (inactive) |
| COc1cc2c(cc1OC)CN(C(=O)CCNS(=O)(=O)c1ccccc1F)CC2 | 5.3% (inactive) |
